# Values of other authors in PubChem BioAssay AID977610.
# Out of some 3,600 compounds screened, about 3,600 (100%) were called active. No cut-off is given here; in the data, nearly all actives have Ki up to about 18000 µM. So high a share suggests a set chosen from earlier hits. The list shows a part of the results. Where a SMILES comes first, the peptide text is derived from it. Residues, ends and D or L forms follow the SMILES beside them. Peptide text beside a SMILES is read from it. [ ]: non-standard residue; d: D form. The star is where a group is joined. Orn(CH(NH2)2) = NC(N)NCCC[C@H](N)C(=O)O; Bz = O=C(c1ccccc1)*; Ahx = NCCCCCC(=O)O
# Assay: PubChem AID 977610
# Details: PDB protein-ligand complexes, literature Ki
compound,measurement,setting,value
CSCC[C@H](NC(C)=O)C(=O)N[C@@H](Cc1c[nH]c2ccccc12)C(=O)N[C@@H](CC(=O)O)C(=O)N[C@@H](Cc1ccccc1)C(=O)N[C@@H](CC(=O)O)C(=O)N[C@@H](CC(=O)O)C(=O)NCCCCCC(=O)N[C@@H](CCSC)C(=O)N1CCC[C@H]1C(=O)N1CCC[C@H]1C(=O)N[C@@H](C)C(=O)N[C@@H](CC(=O)O)C(=O)N[C@@H](CCC(=O)O)C(=O)N[C@@H](CC(=O)O)C(=O)N[C@@H](Cc1ccc(O)cc1)C(=O)N[C@@H](CO)C(=O)N1CCC[C@H]1C(N)=O (Ac-MWDFDD[Ahx]MPPADEDYSP-NH2),Ki,"protein: interleukin-8(IL-8), PDB entry 1ilq",13 µM (active)
H-GGGGGGAVPGSWPW-OH,Ki,"protein: Chymotrypsinogen A, PDB entry 1oxg",2.7e-05 µM (active)
CC[C@H](C)[C@H](NC(=O)[C@H](CCCNC(N)N)NC(=O)CNC(=O)[C@@H](NC(=O)[C@@H](NC(=O)[C@@H](NC(=O)[C@@H](NC(=O)[C@H](CO)NC(=O)CN)C(C)C)C(C)C)[C@@H](C)CC)C(C)C)C(=O)N[C@H](C(=O)N[C@@H](CC(C)C)C(=O)N[C@@H](CO)C(=O)O)[C@@H](C)CC (H-GSVVIVG[Orn(CH(NH2)2)]IILS-OH),Ki,"protein: HCV NS3 protease, PDB entry 1dxp",0.027 µM (active)
CCC(CC)O[C@@H]1CC(C(=O)O)=C[C@H](n2cc([C@H](O)CC)nn2)[C@H]1NC(C)=O,Ki,"protein: Neuraminidase, PDB entry 4ks4",0.072 µM (active)
CCC(CC)O[C@@H]1CC(C(=O)O)=C[C@H](n2cc(CCCO)nn2)[C@H]1NC(C)=O,Ki,"protein: Neuraminidase, PDB entry 4ks3",0.43 µM (active)
CCC(CC)O[C@@H]1CC(C(=O)O)=C[C@H](n2cc(C(C)(C)O)nn2)[C@H]1NC(C)=O,Ki,"protein: Neuraminidase, PDB entry 4ks5",0.13 µM (active)
CCn1c(O)cc(=O)n(CC)c1=S,Ki,"protein: AmpC beta-lactamase, PDB entry 4kz8",1600 µM (active)
O=C(O)c1ccc(CCNS(=O)(=O)c2ccsc2C(=O)O)cc1,Ki,"protein: AmpC beta-lactamase from E. coli, PDB entry 4jxv",31 µM (active)
O=C(O)C(=O)CO,Ki,PDB entry 4mfe,5400 µM (active)
CC(C)C[C@H](N)C(=O)N[C@@H](CS)C(=O)N[C@@H](CO)C(=O)N[C@@H](CC(=O)O)C(=O)N[C@@H](CCCN=C(N)N)C(=O)NCC(=O)N[C@@H](CS)C(=O)N[C@@H](CCC(=O)O)C(=O)N[C@@H](CC(N)=O)C(=O)N[C@@H](CCCN=C(N)N)C(=O)N[C@@H](Cc1c[nH]c2ccccc12)C(=O)N[C@@H](CS)C(=O)N[C@@H](CCCCN)C(N)=O (H-LCSDRGCENRWCK-NH2),Ki,"protein: urokinase-type plasminogen activator (uPA), PDB entry 4mnx",17.7 µM (active)
NCCCC[C@H](NC(=O)[C@H](CCCN=C(N)N)NC(=O)[C@H](CC(N)=O)NC(=O)[C@H](CCC(=O)O)NC(=O)[C@H](CS)NC(=O)CNC(=O)[C@H](CCCN=C(N)N)NC(=O)[C@H](CC(=O)O)NC(=O)[C@H](Cc1c[nH]c2ccccc12)NC(=O)[C@H](CS)NC(=O)[C@@H](N)CCC(N)=O)C(=O)N[C@@H](CS)C(=O)N[C@@H](CC(N)=O)C(N)=O (H-QCWDRGCENRKCN-NH2),Ki,"protein: urokinase-type plasminogen activator (uPA), PDB entry 4mnw",1.72 µM (active)
C#C[C@@H]1N[C@@H](C)[C@@H](O)[C@H]1O,Ki,"protein: Alpha-L-fucosidase Fuc2970, PDB entry 4pct",0.07 µM (active)
NC(N)NCCCNC(=O)[C@@H]1CCCCN1C(=O)[C@@H](CC1CCCCC1)NCC(=O)O,Ki,"protein: bovine trypsin, PDB entry 1k1o",0.675 µM (active)
Nc1[nH]c(=S)nc2[nH]ncc12,Ki,"protein: PDE10A2, PDB entry 4lkq",450 µM (active)
NC(N)NCCC[C@H](N)[P+](O)(O)O,Ki,"protein: M1 family aminopeptidase, PDB entry 4k5m",193 µM (active)
NC(N)NCCCC[C@H](N)[P+](O)(O)O,Ki,"protein: M1 family aminopeptidase, PDB entry 4k5l",11 µM (active)
C[C@@H]1N[C@@H](C#Cc2ccccc2)[C@H](O)[C@@H]1O,Ki,"protein: Alpha-L-fucosidase Fuc2970, PDB entry 4pcs",0.014 µM (active)
C[C@H](NC(=O)[C@H](C)NC(=O)[C@H](Cc1cc(-c2ccccc2)no1)C[P+](O)(O)c1ccc(Br)cc1)C(N)=O,Ki,"protein: Macrophage metalloelastase (F171D mutation), PDB entry 4gr8",0.0147 µM (active)
C[C@H](NC(=O)[C@H](C)NC(=O)[C@H](Cc1cc(-c2ccc(-c3cccc(Cl)c3)cc2)no1)C[P+](O)(O)c1ccc(Br)cc1)C(N)=O,Ki,"protein: Macrophage metalloelastase (F171D mutation), PDB entry 4gr0",0.00028 µM (active)
N=Cc1nc(N2CCOCC2)nc(N(Cc2ccc(Cl)cc2)C2CCCCC2)n1,Ki,"protein: CATHEPSIN L1, PDB entry 4axm",0.013 µM (active)
C[C@H](NC(=O)[C@H](CO)N[C@H](O)CSCCNC(=O)CCNC(=O)[C@H](O)C(C)(C)CO[P+](O)(O)O[P+](O)(O)OCc1oc(-n2cnc3c(N)ncnc32)c(O)c1O[P+](O)(O)O)C(=O)N[C@@H](CO)C(=O)N[C@@H](CCC(=O)O)C(=O)O,Ki,"protein: N-terminal acetyltransferase A complex subunit nat1, PDB entry 4kvm",8.9 µM (active)
CC(C)C[C@H](NC(=O)[C@@H](NC(=O)CNC(=O)c1ccccc1)C(C)C)C(=O)N[C@@H](CCCCN)C(=O)N[C@@H](CCC(=O)O)C(=O)N[C@@H](Cc1ccc(O)cc1)C(=O)NCC(=O)N[C@H](C(=O)O)C(C)C (Bz-GVLKEYGV-OH),Ki,"protein: NAD-DEPENDENT PROTEIN DEACYLASE SIRTUIN-5, MITOCHONDRIAL zebrafish Sirtuin 5, PDB entry 4uub",17.2 µM (active)
H-PKSFLV-OH,Ki,"protein: LSD1-CoREST complex, PDB entry 3zmu",49.6 µM (active)
H-PTSII-OH,Ki,"protein: CFTR Associated Ligand (CAL) PDZ domain, PDB entry 4joh",450 µM (active)
H-PLSFLV-OH,Ki,"protein: LSD1-CoREST complex, PDB entry 3zmv",55 µM (active)
CC[C@H](C)[C@H](NC(=O)[C@@H](NC(=O)[C@H](CO)NC(=O)[C@@H](N)CC(=O)O)[C@@H](C)CC)C(=O)O (H-DSII-OH),Ki,"protein: CFTR Associated Ligand (CAL) PDZ domain, PDB entry 4k72",1000 µM (active)
O=[N+]([O-])c1ccc(NNC(=S)Nc2ccc(F)cc2)c([N+](=O)[O-])c1,Ki,"protein: GTPase HRas(T35S mutant), PDB entry 2lwi",773 µM (active)
CCCCCCc1cccc(NC(=O)[C@H](N)CC[P+](O)(O)O)c1,Ki,"protein: Lipid G protein-Coupled Receptor, PDB entry 3v2w",0.077 µM (active)
NC(N)c1ccc(CNC(=O)[C@@H]2CCN2C(=O)[C@H](NCC(=O)O)C2CCCCC2)cc1,Ki,"protein: THROMBIN, PDB entry 4bah",0.00201 µM (active)
NC(=O)CN[C@@H](C(=O)N1CC[C@H]1C(=O)NCc1ccc(C(N)N)cc1)C1CCCCC1,Ki,"protein: THROMBIN, PDB entry 4bao",0.00429 µM (active)
CN(C)C(=O)CN[C@@H](C(=O)N1CC[C@H]1C(=O)NCc1ccc(C(N)N)cc1)C1CCCCC1,Ki,"protein: THROMBIN, PDB entry 4bam",0.00114 µM (active)
C[C@@H](O)[C@H](N)C(=O)NS(=O)(=O)c1cccc(-c2ccc3[nH]ncc3c2)c1,Ki,"protein: Threonine--tRNA ligase, cytoplasmic, PDB entry 4hwt",50 µM (active)
Cc1cc(-c2nn(C(C)C)c3ncnc(N)c23)cc2ccc(OCc3ccccc3)nc12,Ki,"protein: Mitogen-activated protein kinase 1 (Q103A, C164L mutant), Rat Erk2, PDB entry 4n4s",0.133 µM (active)
CC(=O)NCCCC[C@H](NC(=O)[C@H](CCCN=C(N)N)NC(=O)[C@H](Cc1cnc[nH]1)NC(=O)[C@@H](N)CCCN=C(N)N)C(=O)N[C@H](C(=O)O)C(C)C (H-RHRK(Ac)V-OH),Ki,"protein: Bromodomain-PHD Finger Module of Human Transcriptional Co-Activator CBP, PDB entry 4n3w",315 µM (active)
OC[C@@H]1[C@@H](O[C@@H]2O[C@H](CO)[C@@H](O)[C@H](O)[C@@H]2O)[C@H](O)[C@H](O)c2nccn21,Ki,"protein: GH26 beta-mannanase CjMan26C from Cellvibrio japonicus, PDB entry 4cd5",0.194 µM (active)
same,Ki,"protein: GH113 beta-mannanase AaManA from Alicyclobacillus acidocaldarius, PDB entry 4cd8",1300 µM (active)
